Assay results as given in the supplement of paper PMC7156485.

Key:
Conditions in all cases: concentration: 10 µM; 24 h
HCC1569 [1] = test: cell number relative to DMSO (% of DMSO); higher = more cells (less growth inhibition / toxicity)
Method in brief: (§1)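 Cell number or H1.0 nuclear intensity appears as percent of the plate control, based on the median of replicates. Measurements came from HCC1569 and TDF cells exposed in triplicate to compounds at 10 µM for 24 h at 37 °C, then imaged in six fields per well at ×10. Positional effects were smoothed out of HCC1569 values.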

TDF [2] = test: as above
Method in brief: as §1

TDF [3] = test: H1.0 immunofluorescence intensity relative to DMSO (% of DMSO); higher = stronger H1.0 induction, active = 120 or more
Method in brief: as §1

HCC1569 [4] = test: H1.0 immunofluorescence intensity relative to DMSO (% of DMSO); higher = stronger H1.0 induction, active = 140 or more
Method in brief: as §1
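For H1.0 immunofluorescence intensity relative to DMSO in this document: TDF is a line of transformed human dermal fibroblasts of mesenchymal origin.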
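For cell number relative to DMSO in this document: TDF denotes transformed human dermal fibroblasts of mesenchymal origin.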

| Structure (SMILES) | cell number (HCC1569 [1]) | cell number (TDF [2]) | H1.0 immunofluorescence intensity (TDF [3]) | H1.0 immunofluorescence intensity (HCC1569 [4]) |
| --- | --- | --- | --- | --- |
| OC1CCN2Cc3ccccc3N=C12 (centres undefined) [Vasicine] | 102 | 105 | 98.7 (inactive) | 89.7 (inactive) |
| CC(C)c1cc(/C=C(\C#N)C(=O)NCCCc2ccccc2)cc(C(C)C)c1O | 89.5 | 81.8 | 97.9 (inactive) | 141 (active) |
| CC(C=CC1=C(C)CCCC1(C)C)=CC=CC(C)=CC(=O)O [13-cis-retinoic acid] | 102 | 100 | 88.5 (inactive) | 123 (inactive) |
| CC1CNCCN1S(=O)(=O)c1cccc2cnccc12.Cl.Cl (centres undefined) | 101 | 105 | 88.4 (inactive) | 83 (inactive) |
| COc1cc2nc(N3CCN(C(=O)C4=CC5C=CC4CC5)CC3)nc(N)c2cc1OC (centres undefined) [Prazobind] | 101 | 102 | 95.3 (inactive) | 93.2 (inactive) |
| Cn1c(=O)c2[nH]cnc2n(C)c1=O [Aminophylline] | 103 | 115 | 98.7 (inactive) | 96.4 (inactive) |
